Data taken from PubChem BioAssay AID463173 (ICCB-Longwood Screening Facility, Harvard Medical School, 2010).
About 4,300 (8.3%) of roughly 52,000 compounds were called active. No stated cut-off is given here; in the data, active means survival mostly below about 52% (no sharp cut-off); inactive means mostly above about 56%. The entries come from a sample that favours actives as a whole.

Each compound was assayed on DeltatarO mutant (assay: growth inhibition of S. aureus wild type versus tarO mutant, primary screen, teichoic acid synthesis inhibitors, RN4220, OD600 (AID 463173)). Details: OD600, 18 h, hits give low values, screened at 18.75 µg/mL (by protocol).
In the case of `CC(C)CCNC(=O)CCCn1c(=O)c2cccn2c2ccccc21`, the survival was 68% (inactive).
In the case of `O=C(CC1CCCCC1)N1CCN(c2ccccc2)CC1`, the survival was 82% (inactive).
`Cc1cccc(NC(=O)c2sc3nc(-c4cc5ccc(O)cc5oc4=O)[nH]c(=O)c3c2C)c1` was tested, and the survival was 46% (inactive).
For `COc1ccc(-c2noc(COc3cc(C)ccc3C)n2)cc1OC`, the survival was -5% (active).
In the case of `N#Cc1ccc(-c2cccnc2)n(CC(=O)N2CCOCC2)c1=O`, the survival was 106% (inactive).
With `CCCOc1cccc(C(=O)Nc2cc(-c3ccccc3)no2)c1` the survival was 65% (inactive).
With `C=C(C)Cn1c(SCC(=O)c2ccc(OC)cc2)nc2sc3c(c2c1=O)CCCC3` the survival was 75% (inactive).
With `COc1ccc(-c2cc(C(F)(F)F)nc(SCC(=O)N(C)Cc3ccccc3)n2)cc1` the survival was 44% (inactive).
`CCOc1cccc(C2c3c(oc4cc(C)c(C)cc4c3=O)C(=O)N2c2nc(C)c(C)s2)c1` (centres undefined) was tested, and the survival was 74% (active).
`COc1cccc(CNC(=O)CCc2c(C)c3cc4c(C)coc4c(C)c3oc2=O)c1` was tested, and the survival was 55% (inactive).
With `Cc1cccc(CNC(=O)c2ccc3c(c2)N(C)CCS3)c1` the survival was 65% (inactive).
`CCc1ccc(NC(=O)Cn2nc(C(F)(F)F)c3c2CCCC3)cc1` was tested, and the survival was 94% (inactive).
In the case of `COc1cccc(CNc2nc3ccccc3c3nc(-c4cccc(C)c4)nn23)c1`, the survival was 31% (active).
`O=C1C2C3C=CC(C3)C2C(=O)N1c1ccc(Cl)cc1` (centres undefined) was tested, and the survival was 70% (inactive).
`COc1ccc(-c2onc(C)c2C)cc1S(=O)(=O)NCCc1ccccc1` was tested, and the survival was 90% (inactive).
For `Cc1ccccc1CN1C(=O)c2ccccc2Sc2ccc(C(=O)NCc3ccccc3)cc21`, the survival was 37% (active).
With `Cc1ccc(NCc2cc3cc4c(cc3n(CC(=O)Nc3ccc(C)cc3)c2=O)OCCO4)cc1` the survival was 32% (active).
For `CCOc1ccc(NC(=O)CSc2c3c(nc4ccccc24)CCCC3)cc1`, the survival was 88% (inactive).
For `Cc1cc(OCC(=O)NCCc2nc3ccccc3[nH]2)cc(C)c1Cl`, the survival was 44% (active).
For `Cc1cccc(CCNC(=O)C2CCC(CNS(=O)(=O)c3ccccc3)CC2)c1` (centres undefined), the survival was 77% (inactive).
For `CC(C)OC(=O)/C(C#N)=C/c1ccc(-c2ccc(Cl)c(Cl)c2)o1`, the survival was 72% (inactive).
In the case of `CN1C(C(=O)Nc2ccc(OC(F)(F)F)cc2)=CC(c2cccs2)=NS1(=O)=O`, the survival was 31% (active).
`Cc1ccc(-c2nc(Cn3c(=O)cc(-c4ccccc4)c4c(C)nn(C)c43)c(C)o2)cc1` was tested, and the survival was 108% (inactive).
With `CC1CCN(c2nc3c(S(=O)(=O)c4ccc(Cl)cc4)nnn3c3ccsc23)CC1` the survival was 113% (inactive).
`Cc1ccc(Cl)cc1N1CCN(C(=O)CCSCc2ccccc2F)CC1` was tested, and the survival was 89% (inactive).
For `CCOc1ccc(NC(=O)c2oc3ccccc3c2NC(=O)c2c(F)cccc2F)cc1`, the survival was 91% (inactive).
For `CCOC(=O)c1cnc2ccccc2c1NCCCO`, the survival was 104% (inactive).
With `Cc1oc2ncn(C)c(=O)c2c1C(=O)NCCCN(Cc1ccccc1)C(C)C` the survival was 72% (inactive).
In the case of `O=S(=O)(c1ccc(C2CCCCC2)cc1)N1CCN(c2cc(Cl)ccc2Cl)CC1`, the survival was 72% (inactive).
For `Cc1ccc2c(=O)cc(C(=O)Nc3sc4c(c3C(=O)NCc3ccco3)CCCC4)oc2c1C`, the survival was 80% (inactive).
For `COC(=O)Nc1ccc(S(=O)(=O)N2CCCCC2)cc1`, the survival was 107% (inactive).
`CCCn1c2ccccc2c2cnn(CC(=O)NCCc3ccc(C)cc3)c(=O)c21` was tested, and the survival was 128% (inactive).
In the case of `COc1ccc(C(C(=O)NCc2ccccc2)N(C(=O)Cn2nnc3ccccc32)c2ccc(OC)cc2)cc1` (centres undefined), the survival was 60% (inactive).
With `COc1cccc(OCCSc2nc3ccccc3n2CC(=O)N2CCCCC2)c1` the survival was 42% (active).
With `Cc1ccc(NC(=O)C(=O)NCCc2sc(-c3ccc(Cl)cc3)nc2C)cc1C` the survival was 104% (inactive).
In the case of `COc1ccc(OC)c(CNC(=O)c2c(C)oc3ncn(CC(C)C)c(=O)c23)c1`, the survival was 89% (inactive).
With `CCOCCCNC(=O)c1ccc(-c2nc(CS(=O)(=O)c3ccccc3)c(C)o2)cc1` the survival was 66% (inactive).
With `Cc1cn2c(=O)c(S(=O)(=O)NCc3ccccc3Cl)c(C)nc2s1` the survival was 66% (inactive).
`CCN(CC)C(=O)Cn1c(SCCOc2ccc(Cl)cc2)nc2ccccc21` was tested, and the survival was 43% (active).
In the case of `O=C(COCc1cc(-c2ccco2)on1)Nc1ccc(OC(F)(F)F)cc1`, the survival was 92% (inactive).
`COc1cc(OC)c(NC(=O)CCc2c(C)nc3ncnn3c2C)cc1Cl` was tested, and the survival was 97% (inactive).
For `CCCn1c(CCC(=O)Nc2ccc(OCC)cc2)nc2cccnc21`, the survival was 93% (inactive).
`COc1ccc(-c2nc(Cn3c(SCc4ccc(C)cc4)nc4cccnc43)c(C)o2)cc1OC` was tested, and the survival was 113% (inactive).
For `Cc1ccc(S(=O)(=O)Nc2ccc3c(c2)CCCN3C(=O)c2cccs2)cc1C`, the survival was 70% (inactive).
`CCc1ccc(NC(=O)CC2C(=O)N(c3cccc(C)c3)C(=O)N2Cc2ccc(F)cc2)cc1` (centres undefined) was tested, and the survival was 89% (inactive).
In the case of `O=C(Nc1ccc(OC(F)(F)F)cc1)C1CCN(S(=O)(=O)c2cccs2)CC1`, the survival was 21% (active).
For `COc1ccc(NC(=O)CN2CCN(Cc3ccccc3Cl)S2(=O)=O)cc1Cl`, the survival was 41% (inactive).
For `COc1ccc(C(=O)Nc2ccc(N3CCOCC3)c(C(F)(F)F)c2)cc1OC`, the survival was 91% (inactive).
For `COc1ccccc1C(=O)Nc1c(C(=O)NC(C)(C)C)oc2ccccc12`, the survival was 99% (inactive).
`COc1ccc(OC)c(NC(=O)CSc2ccc(-c3sc(C)nc3C)nn2)c1` was tested, and the survival was 83% (inactive).
In the case of `CC1=C(C)CC(C(=O)Nc2ccc(NC(=O)NC3CCCCC3)cc2)C(C(=O)O)C1` (centres undefined), the survival was 81% (inactive).
With `CCn1cc(C(=O)NCc2ccc(Cl)cc2)c(=O)c2cc(S(=O)(=O)N3CCc4ccccc4C3)ccc21` the survival was 64% (inactive).
In the case of `COc1ccc(NC(=O)Cn2c(=O)oc3cc(Cl)ccc32)c(OC)c1`, the survival was 91% (inactive).
In the case of `O=C(c1ccc2c(c1)CCN2S(=O)(=O)c1ccccc1)N1CCN(c2cccc(Cl)c2)CC1`, the survival was 45% (inactive).
With `CCOc1ccc(-c2cc(C(=O)NCc3ccc(OCC)c(OC)c3)[nH]n2)cc1` the survival was 85% (inactive).
`Cc1nc2ccc(S(=O)(=O)NC(C(=O)NCc3ccccc3Cl)C(C)C)cc2s1` (centres undefined) was tested, and the survival was 102% (inactive).
In the case of `NC(Cc1c[nH]c2ccccc12)C(=O)NCc1ccccc1` (centres undefined), the survival was 92% (inactive).
In the case of `COc1ccc(CNC(=O)c2ccc3c(c2)N(Cc2ccccc2C)C(=O)c2ccccc2S3=O)cc1` (centres undefined), the survival was 99% (inactive).
`CC(C)NS(=O)(=O)c1cccs1` was tested, and the survival was 65% (inactive).
